Consider nine compounds from PubChem BioAssay (EPA / NIEHS).

Assay [1] can be described thus: TOX21_p53_BLA_p2_viability: Viability Assessment in the Tox21 HCT-116 p53 Agonism Beta-lactamase Assay, Phase 2 (AID 2283591).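 Also: compound exposure lasted 16 h at 37 °C; actives lower the ATP signal meaning cytotoxicity.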 The method, boiled down: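 HCT116 p53-bla cells, 4000/well, dosed after 5 h plating (217-fold dilution of DMSO stocks) and incubated 16 h at 37C. Viability taken as cellular ATP by CellTiter-Glo luminescence after 30 min RT; signal loss marks cytotoxicity.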

Assay [2] concerns the target Cellular tumor antigen p53 (Homo sapiens) (UniProt P04637). The experiment in a line: TOX21_p53_BLA_p2_ratio: Tox21 HCT-116 p53 Agonism Beta-lactamase Assay, Ratio, Phase 2 (AID 2283592). The method, boiled down: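 Ratio endpoint: beta-lactamase cleavage of CCF4-AM, blue (460 nm) over green (530 nm). HCT116 reporter line; 16 h treatment, 37C; substrate 2 h RT.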
A short description of assay [3]: TOX21_p53_BLA_p3_viability: Viability Assessment in the Tox21 HCT-116 p53 Agonism Beta-lactamase Assay, Phase 3 (AID 2283593).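 Also: cells exposed to compound for 16 h before reading.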 The method, boiled down: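 HCT116 cells, 4000/well, dosed 5 h after plating by pin transfer (217-fold dilution from DMSO stock) and incubated 16 h at 37C, 5% CO2. Viability read as ATP luminescence with CellTiter-Glo after 30 min at room temperature.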

Assay [4] has as its target Cellular tumor antigen p53 (Homo sapiens) (UniProt P04637). The experiment in a line: TOX21_p53_BLA_p3_ratio: Tox21 HCT-116 p53 Agonism Beta-lactamase Assay, Ratio, Phase 3 (AID 2283596). The method, boiled down: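 Cells were seeded at 4000/well, rested 5 h at 37C, then dosed with DMSO compound solutions (217-fold dilution) for 16 h. CCF4-AM substrate was loaded for 2 h at room temperature, and the 460/530 nm emission ratio was fitted for gain of signal versus DMSO.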

The nature of assay [5]: TOX21_p53_BLA_p4_viability: Viability Assessment in the Tox21 HCT-116 p53 Agonism Beta-lactamase Assay, Phase 4 (AID 2283597).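 Also: hits lower the luminescence signal meaning cytotoxicity.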 The method, boiled down:
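Cytotoxicity was inferred from loss of CellTiter-Glo luminescence. HCT116 cells had been dosed with compounds after 5 h plating, incubated 16 h at 37C and 5% CO2, and exposed to the CCF4-AM substrate for 2 h.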

Assay [6] concerns the target Cellular tumor antigen p53 (Homo sapiens) (UniProt P04637). Kind of assay: TOX21_p53_BLA_p5_ratio: Tox21 HCT-116 p53 Agonism Beta-lactamase Assay, Ratio, Phase 5 (AID 2283599). The method, boiled down: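 HCT-116 p53-bla cells (4000/well) plated 5 h, dosed with compound (217-fold DMSO dilution) for 16 h at 37 C; CCF4-AM substrate 2 h at room temperature. Activity is the 460/530 nm emission ratio (405 nm excitation), fitted in gain-of-signal direction versus DMSO.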

A short description of assay [7]: TOX21_p53_BLA_p5_viability: Viability Assessment in the Tox21 HCT-116 p53 Agonism Beta-lactamase Assay, Phase 5 (AID 2283600). The method, boiled down: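 Luciferase-coupled ATP quantitation of cells treated for 16 h (37C, 5% CO2) with test chemicals delivered in DMSO via a 217-fold dilution; 4000 cells/well; reagent incubated 30 min at room temperature before luminescence reading.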

For assay [8], the target named is Cellular tumor antigen p53 (Homo sapiens) (UniProt P04637). The experiment in a line: TOX21_p53_BLA_p4_ratio: Tox21 HCT-116 p53 Agonism Beta-lactamase Assay, Ratio, Phase 4 (AID 2283601). The method, boiled down:
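HCT-116 p53 beta-lactamase reporter cells (4000/well) preincubated 5 h, then compound (217-fold dilution of DMSO stock) for 16 h at 37C. CCF4-AM substrate added 2 h at room temperature; 460/530 nm emission ratio fitted upward versus DMSO.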

Results filed as inconclusive are left out. Activity calls are given as the source filed them. The calls were made as follows: active = hit-call score of the fitted dose curve at least 0.9, where 1 is the maximum; inconclusive = response in the unintended direction; inactive = score below 0.9.

Cellular tumor antigen p53 (Homo sapiens), sequence (P04637 whole entry, looked up): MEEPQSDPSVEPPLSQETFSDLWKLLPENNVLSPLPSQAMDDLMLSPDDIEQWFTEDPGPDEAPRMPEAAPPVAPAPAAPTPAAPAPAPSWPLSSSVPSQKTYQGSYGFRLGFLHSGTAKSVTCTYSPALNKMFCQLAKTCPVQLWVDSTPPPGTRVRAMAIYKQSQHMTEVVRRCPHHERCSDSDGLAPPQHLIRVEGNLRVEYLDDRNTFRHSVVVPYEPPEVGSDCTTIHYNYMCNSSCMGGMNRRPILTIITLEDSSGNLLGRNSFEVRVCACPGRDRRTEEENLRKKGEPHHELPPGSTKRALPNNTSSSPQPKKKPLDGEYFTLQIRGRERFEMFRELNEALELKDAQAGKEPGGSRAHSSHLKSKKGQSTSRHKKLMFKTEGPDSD

With `CN`, the result in assay [1], in assay [2], in assay [3], in assay [4], in assay [5] and in assay [6] was inactive. The compound was classed as inactive in assay [7] and in assay [8].
As to `S=C=Nc1cccc2ccccc12`, the outcome in assay [1], in assay [3], in assay [4], in assay [5], in assay [6] and in assay [7] was inactive. In addition, the concentration at half-maximal activity (AC50) in assay [2] is 38.5 µM (active); in assay [8] it was 32.4 µM (active).
For `O=[N+]([O-])c1cc(I)c(O)c(I)c1`, the AC50 is 7.77 µM (active) in assay [1]; 17.7 µM (active) in assay [2]; 5.69 µM (active) in assay [3]; 2.65 µM (active) in assay [4]; 11.3 µM (active) in assay [5]; 24.2 µM (active) in assay [6]. Moreover, the AC50 is 11 µM (active) in assay [7] and 18 µM (active) in assay [8].
`Oc1cc(Cl)c(Cl)c(Cl)c1Cl`: the call in assay [1], in assay [5] and in assay [7] was inactive. In addition, the AC50 in assay [2] is 5.97 µM (active); in assay [3], 22.3 µM (active); in assay [4] it was 6.58 µM (active); in assay [6], 7.24 µM (active); in assay [8] it was 7.69 µM (active).
As for `CC(=O)[O][Sn]([c]1ccccc1)([c]1ccccc1)[c]1ccccc1`, the AC50 in assay [1] was 2.52 µM (active); in assay [2] it was 6.42 µM (active); in assay [3], 2.87 µM (active); in assay [4], 17.7 µM (active); in assay [5], 2.42 µM (active); in assay [6], 18.4 µM (active). Also, the AC50 in assay [7] was 11.2 µM (active); in assay [8], 8.98 µM (active).
As for `CCCCCc1cc(O)c2c(c1)OC(C)(C)c1ccc(C)cc1-2`, the AC50 in assay [1] was 14.4 µM (active); in assay [2], 22.3 µM (active); in assay [3], 30.1 µM (active); in assay [4] it was 34.4 µM (active); in assay [5] it was 14.9 µM (active); in assay [6], 23.9 µM (active). The AC50 in assay [7] was 19.8 µM (active); in assay [8], 29.9 µM (active).
For the compound `CCCC(Cn1cncn1)c1ccc(Cl)cc1Cl` (configuration not stated), the outcome in assay [1], in assay [3], in assay [5], in assay [6] and in assay [7] was inactive. The figures for the AC50 in assay [2], in assay [4] and in assay [8] were 75.6 µM (active), 85.7 µM (active) and 75.2 µM (active), respectively.
Consider `C/C(=C\c1csc(C)n1)[C@@H]1C[C@@H]2O[C@]2(C)CCC[C@H](C)[C@H](O)[C@@H](C)C(=O)C(C)(C)[C@@H](O)CC(=O)O1`, for which the call in assay [1], in assay [3], in assay [5] and in assay [7] was inactive. Besides, the AC50 was 0.0698 µM (active) in assay [2], 0.0123 µM (active) in assay [4], 0.732 µM (active) in assay [6] and 0.0121 µM (active) in assay [8].
Regarding `COC(=O)[C@]12CCC(C)(C)C[C@H]1[C@H]1C(=O)C=C3[C@@]4(C)C=C(C#N)C(=O)C(C)(C)[C@@H]4CC[C@@]3(C)[C@]1(C)CC2`, the AC50 was 1.83 µM (active) in assay [1]; 29.2 µM (active) in assay [2]; 1.37 µM (active) in assay [3]; 15.3 µM (active) in assay [4]; 1.99 µM (active) in assay [5]; 31.7 µM (active) in assay [6]. In addition, the AC50 in assay [7] is 2.57 µM (active); in assay [8] it was 7.4 µM (active).

By AC50 is commonly meant the midpoint of the concentration-response curve, whichever way the signal moves.
